{"source": "PubChem BioAssay AID1981", "about": "(Southern Research Specialized Biocontainment Screening …, 2009)", "note": "Screen size: about 2,200 compounds; about 480 (22%) were called active. No rule for the calls is given here. The list is a sample of the results. Measured potencies and affinities stand elsewhere.", "data": [{"test": "S. Typhimurium GFP fluorescence dose response in modified counterscreen for PhoP regulon inhibitor project (AID 1981);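 also: 0% = induced DMSO wells and 100% = uninduced wells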", "conditions": "4 h; series mostly up to 150 µM; inhibition: at the top concentration", "values": [{"smiles": "Cc1cc(C)c2c(=O)[nH]c(SCC(=O)Nc3ccc(N(C)C)cc3)nc2n1", "inhibition": "22.4% (inactive)"}, {"smiles": "CCOC(=O)C1=C(C)NC(=S)NC1c1ccc(OC(=O)c2ccco2)cc1", "note": "(stereo unspecified)", "inhibition": "-2.14% (inactive)"}, {"smiles": "COc1ccc(NC2=NC(=S)N(c3cccc(C)c3)C23CCCCC3)cc1", "inhibition": "-1.25% (inactive)"}, {"smiles": "Cc1cccc(NC(=O)c2ccc(Cn3cc(C(F)(F)F)ccc3=O)cc2)c1", "inhibition": "-3.63% (inactive)"}, {"smiles": "O=C(O)/C=C/C(=O)Nc1cccc(C(F)(F)F)c1", "inhibition": "-8.86% (inactive)"}, {"smiles": "CN(C)CC(C(=O)c1ccccc1)c1ccccc1", "note": "(stereo unspecified)", "inhibition": "23.2% (inactive)"}, {"smiles": "Cc1ccc(C(=O)NCc2ccc(Cl)cc2)o1", "inhibition": "2.23% (inactive)"}, {"smiles": "Cc1ccc(C(=O)Nc2ccc3c(c2)OCO3)o1", "inhibition": "10.9% (inactive)"}, {"smiles": "Cc1ccc2cccnc2c1NC(=S)NC(=O)c1ccccc1", "inhibition": "24.2% (inactive)"}, {"smiles": "O=C(NC(c1ccc(Cl)cc1)c1c(O)ccc2ccccc12)c1ccccc1", "note": "(stereo unspecified)", "inhibition": "-19% (inactive)"}, {"smiles": "CCCCCn1c(C(C)NC(=O)CCC)nc2ccccc21", "note": "(stereo unspecified)", "inhibition": "-0.25% (inactive)"}, {"smiles": "O=C(CCc1ccccc1)Nc1nc2ccc(S(=O)(=O)N3CCOCC3)cc2s1", "inhibition": "30% (inactive)"}, {"smiles": "Cc1nc(SCC(=O)NC(C)c2ccccc2)c2oc3ccccc3c2n1", "note": "(stereo unspecified)", "inhibition": "-4.01% (inactive)"}, {"smiles": "CCCN(CCC)CCCNS(=O)(=O)c1ccc2c(c1)oc(=O)n2C", "inhibition": "-2.37% (inactive)"}, {"smiles": "NC(=O)c1ccccc1NC(=O)/C=C/C(=O)O", "inhibition": "-6.39% (inactive)"}, {"smiles": "O=C(/C=C/c1ccccc1)N1CCN(c2c(Cl)cccc2[N+](=O)[O-])CC1", "inhibition": "-10.6% (inactive)"}, {"smiles": "C=CCn1c(C)cc(C(=O)CSc2nc(N)cc(N)n2)c1C", "inhibition": "25.2% (inactive)"}, {"smiles": "Clc1ccc(Nc2ncnc3c2cnn3-c2ccccc2)cc1", "inhibition": "-9.26% (inactive)"}, {"smiles": "CCCNC(=O)CN(C1CCCCC1)S(C)(=O)=O", "inhibition": "-3.08% (inactive)"}, {"smiles": "CCCCC(=O)NCCNC(=O)c1cc(OCC(F)(F)F)ccc1OCC(F)(F)F", "inhibition": "-9.07% (inactive)"}, {"smiles": "Cn1c(COc2ccccc2)nnc1SCc1nc2ccccc2[nH]1", "inhibition": "-28.7% (inactive)"}, {"smiles": "Cc1ccc(C)c(/C=C/C(=O)c2ccccc(=O)c2O)c1", "inhibition": "38.6% (inactive)"}, {"smiles": "COc1ccc(C2=Nc3nc(-c4ccccc4)cn3C(c3ccc(OC)cc3)C2)cc1", "note": "(stereo unspecified)", "inhibition": "17.6% (inactive)"}, {"smiles": "N/C(=N\\OC(=O)N1c2ccccc2Sc2ccccc21)c1ccccc1", "inhibition": "20.9% (inactive)"}, {"smiles": "CCc1nn2cc(C(=O)c3cc(Cl)ccc3O)cnc2c1-c1ccc(F)cc1", "inhibition": "3.07% (inactive)"}, {"smiles": "CCN(C(C)=O)c1nc(CSc2nnc(NC(C)C)s2)cs1", "inhibition": "2.43% (inactive)"}, {"smiles": "CC1CCC(NC(=O)C2c3ccccc3C(=O)N2Cc2cccs2)CC1", "note": "(stereo unspecified)", "inhibition": "3.27% (inactive)"}, {"smiles": "Cn1ncc(Br)c1C(=O)NCc1cccs1", "inhibition": "-18.8% (inactive)"}, {"smiles": "O=C(CSc1nnc(-c2ccc(Br)cc2)o1)Nc1cccc2ccccc12", "inhibition": "-0.45% (inactive)"}, {"smiles": "O=C(CNc1ccccc1)Nc1ccc(F)cc1", "inhibition": "14.3% (inactive)"}, {"smiles": "O=C(Nc1ccc(F)cc1)c1ccccc1F", "inhibition": "-9.79% (inactive)"}, {"smiles": "O=C(Oc1c(Br)cc([N+](=O)[O-])cc1Br)c1cccnc1", "inhibition": "29.2% (inactive)"}, {"smiles": "O=C(CCCN1C(=O)CCC1=O)Nc1ccc2c(c1)OCCO2", "inhibition": "-21.9% (inactive)"}, {"smiles": "CC(C)(C)c1nn(-c2ccccc2)c2[nH]c(=O)c(CNCc3ccco3)cc12", "inhibition": "-4.67% (inactive)"}, {"smiles": "O=P(Cc1cc[n+]([O-])cc1)(c1ccccc1)c1ccccc1", "inhibition": "-15.7% (inactive)"}, {"smiles": "CCCS(=O)(=O)N1CCCC(C(=O)N2CCN(c3ccccn3)CC2)C1", "note": "(stereo unspecified)", "inhibition": "6.36% (inactive)"}, {"smiles": "COc1ccc(-c2cn[nH]c2-c2ccc(OCc3ccc([N+](=O)[O-])cc3)cc2O)cc1", "inhibition": "15.1% (inactive)"}, {"smiles": "CC(Oc1ccc(Cl)cc1)c1ccnn1S(=O)(=O)c1ccccc1", "note": "(stereo unspecified)", "inhibition": "-5.43% (inactive)"}, {"smiles": "CCOC(=O)c1cc2sc(C)cc2n1CC(=O)NCc1ccc(F)cc1", "inhibition": "1.75% (inactive)"}, {"smiles": "Cc1ccc(C(C)C)cc1C(=O)CC1(O)C(=O)N(C)c2ccccc21", "note": "(stereo unspecified)", "inhibition": "-7.31% (inactive)"}, {"smiles": "CCn1ncc(/C=C/C(=O)NCc2cn(C)nc2C)c1C", "inhibition": "-3.98% (inactive)"}, {"smiles": "O=S(=O)(Nc1ccc(N=Nc2ccc(O)c3ccccc23)cc1)c1ccccc1", "inhibition": "23.8% (inactive)"}, {"smiles": "COC(=O)COc1ccc(S(=O)(=O)Nc2ccccc2SC)cc1", "inhibition": "-20.6% (inactive)"}, {"smiles": "COc1ccc(OC)c(NC(=O)c2ccccc2NS(=O)(=O)c2cccc3cccnc23)c1", "inhibition": "6.2% (inactive)"}, {"smiles": "O=C(CSc1ncn[nH]1)Nc1cccc2ccccc12", "inhibition": "-11.3% (inactive)"}, {"smiles": "CCn1c(CNC(=O)c2cccc(C)c2)nc2ccccc21", "inhibition": "-13.4% (inactive)"}, {"smiles": "S=c1nc(-c2ccccc2)oc2c1CCCC2", "inhibition": "18.1% (inactive)"}, {"smiles": "CCC(=O)c1cn(Cc2ccc(C#N)cc2)c2ccccc12", "inhibition": "1.62% (inactive)"}, {"smiles": "O=c1c2oc3ccccc3c2ncn1Cc1ccc(Cl)cc1", "inhibition": "-20.7% (inactive)"}, {"smiles": "Cc1[nH]n(-c2ncc(-c3ccc(Cl)cc3)s2)c(=O)c1C(c1ccc(Cl)cc1)C(C#N)C#N", "note": "(stereo unspecified)", "inhibition": "26.5% (inactive)"}, {"smiles": "Cc1ccc(-n2nc(C)c(C3C(C#N)=C(N)Oc4c3c(=O)oc3ccccc43)c2Cl)cc1", "note": "(stereo unspecified)", "inhibition": "30.2% (inactive)"}, {"smiles": "Cc1snc(S(=O)(=O)/C(C#N)=N\\Nc2ccccc2)c1C#N", "inhibition": "7.12% (inactive)"}, {"smiles": "COc1ccc(CCC(=O)N2CCC3(CC2)OCCO3)cc1", "inhibition": "1.72% (inactive)"}, {"smiles": "CC1OC(Nc2cccc3ccccc23)C(O)C(O)C1O", "note": "(stereo unspecified)", "inhibition": "1.5% (inactive)"}, {"smiles": "O=C(Nc1ccc2snnc2c1)Nc1cccc2ccccc12", "inhibition": "8.11% (inactive)"}, {"smiles": "CC(C(=O)Nc1cc([N+](=O)[O-])ccc1Cl)N1CCN(c2ccccc2O)CC1", "note": "(stereo unspecified)", "inhibition": "-1.49% (inactive)"}, {"smiles": "CCCCNC(=O)Oc1cccc(N2CCCC2=O)c1", "inhibition": "-1.02% (inactive)"}, {"smiles": "CCOC(=O)c1sc(NC(=O)Nc2ccc(Cl)cc2)cc1C", "inhibition": "-0.11% (inactive)"}, {"smiles": "Cc1ccnc2nc(C(=O)Nc3ccc4c(c3)OCO4)nn12", "inhibition": "-3.72% (inactive)"}, {"smiles": "CC(C)c1ccc(NC(=O)Nc2cc3sccc3n2C)cc1", "inhibition": "-12.3% (inactive)"}, {"smiles": "CCOC(=O)CN(C)Cc1c[nH]c2ccccc12", "inhibition": "11.6% (inactive)"}, {"smiles": "O=c1[nH][nH]c(-c2ccccc2O)c1C(C[N+](=O)[O-])c1cccc(Cl)c1", "note": "(stereo unspecified)", "inhibition": "32.8% (inactive)"}, {"smiles": "Cc1[nH][nH]c(=O)c1C(c1ccc(O)c([N+](=O)[O-])c1)c1c(C)[nH][nH]c1=O", "inhibition": "26.4% (inactive)"}, {"smiles": "CCCc1[nH][nH]c(=O)c1C(c1ccc(Br)cc1)C(C#N)C#N", "note": "(stereo unspecified)", "inhibition": "-8.16% (inactive)"}, {"smiles": "CCCCCC(=O)Nc1ccc2ccccc2c1", "inhibition": "-4.56% (inactive)"}, {"smiles": "O=C(CSc1nnc(-c2ccc(O)cc2)n1-c1ccccc1)CC(=O)Nc1ccccc1", "inhibition": "17.4% (inactive)"}, {"smiles": "O=C(O)CCc1nnc2n(Cc3ccc(F)cc3)c(=O)c3ccccc3n12", "inhibition": "5.98% (inactive)"}, {"smiles": "COc1cc(CNc2ccc(CNc3ncn[nH]3)cc2)ccc1OCC(=O)NC(C)(C)C", "inhibition": "-18.5% (inactive)"}, {"smiles": "O=S(=O)(NCc1ccccc1)c1cccc(S(=O)(=O)N2CCOCC2)c1", "inhibition": "-12.6% (inactive)"}, {"smiles": "Cn1c(CC(=O)Nc2ccc(Cl)c(Cl)c2)nnc1SCC(=O)Nc1nccs1", "inhibition": "-18.6% (inactive)"}, {"smiles": "O=C(COC(=O)c1n[nH]c2ccccc12)NC(=O)NC12CC3CC(CC(C3)C1)C2", "inhibition": "-1.95% (inactive)"}]}]}
